ALOX12 inhib: 12-hLO (ALOX12) enzyme inhibition; Potency, µM (series often up to 57.1 µM), most hits filed as inhibitors; purified 12-hLO, xylenol orange hydroperoxide absorbance; 150,000 compounds, 0.12% hits; note: nearly all actives have a fitted effect of over 55% in size
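Lipoxygenase turnover measured by absorbance at 573 and 405 nm after Fe-XO development. Human 12hLO 150 nM, arachidonate 40 uM, pH 7.0 Hepes buffer with detergent; 15 min compound preincubation, 30 min reaction.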
IMPase inh: IMPase inhibition in cells; CHO-M1 cells, IP1 accumulation, HTRF TR-FRET ratio; 120,000 tested, under 10 active; inhibition (IP1 accumulation), % at 46.1 µM; active = well fitted curve in the direction sought with a large enough effect in the signal ratio, not every such curve was filed as active; inconclusive = small, poorly fitted or top-dose-only effect, or a change in a side signal; inactive = no such curve, though single readings can be large or run the other way; the % refers to the signal ratio;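 note: cells stimulated with carbachol in lithium chloride buffer; higher means more IMPase inhibition seen as more IP1 and lower FRET ratio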
Target sequence (P97697 whole entry, looked up): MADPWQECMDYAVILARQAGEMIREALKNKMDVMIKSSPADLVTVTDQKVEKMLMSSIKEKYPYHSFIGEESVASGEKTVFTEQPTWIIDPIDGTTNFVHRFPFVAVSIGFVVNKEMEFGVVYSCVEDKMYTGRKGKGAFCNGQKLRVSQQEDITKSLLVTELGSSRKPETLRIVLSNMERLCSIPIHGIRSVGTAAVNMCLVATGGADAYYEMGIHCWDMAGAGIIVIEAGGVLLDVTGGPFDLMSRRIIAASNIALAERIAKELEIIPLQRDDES
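The IP-One HTRF competitive assay in carbachol-stimulated CHO-M1 cells quantifies cellular IP1. Compounds spanned up to 46 uM final, and activity is expressed as AC50 from concentration-response fits of the ratio and donor data.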
IMPase Li inh: IMPase inhibition in cells with lithium potentiation; Potency, µM (doses to about 59.4 µM), most hits filed as inhibitors; CHO-M1 cells, IP1 TR-FRET (IP-One), carbachol + lithium; 210,000 compounds, 0.35% hits;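 note: IP1 builds up when IMPase is blocked and the TR-FRET signal falls; nearly all actives have a fitted effect of over 50% in size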
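Concentration–response in CHO-M1 cells, lithium-potentiated; 30 min at 37C. IP1 detected by competitive TR-FRET after 10 min lysis at RT. Hill-fitted AC50.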
PNC inhibitor: perinucleolar compartment assembly inhibition; PC3M PTB-GFP, PNC prevalence imaging, 16 h; stronger effect = lower value; activity change (PNC), negative = inhibition, % at 10 µM; 140,000 compounds, 3.1% hits; AID 2417;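 active = readout at or below -70, meaning at least 70% loss of cells showing the perinucleolar compartment, a nuclear body marking cancer cells; inconclusive = readout between -30 and a set limit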
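Compounds are pinned in duplicate onto adhered PC3M cells stably expressing GFP-tagged PTB and incubated 16 h at 37 C. Cells are then fixed, nuclei stained with Hoechst, and PNC-positive cells counted.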
15-hLO-2 inh: blocks human 15-lipoxygenase 2 activity; purified 15hLO-2, xylenol orange hydroperoxide absorbance; Potency, µM (highest dose often 57.1 µM), usual class: inhibitors; 110,000 compounds, 0.56% hits; note: nearly all actives have a fitted effect of over 60% in size
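Purified human 15hLO-2 (50 nM final) preincubated with compounds 15 min at room temperature in 25 mM Hepes pH 7.5, 0.01% Triton X-100, then 45 uM arachidonic acid added for 90 min; hydroperoxide detected via ferrous/xylenol orange, 573/405 nm absorbance ratio.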
Hits are given with their value; - = inactive; ? = inconclusive; . = no result shown; [ ] = dose if it differs, or a comment. Shown is part of a subset that was picked to be rich in hits. Unless noted, calls come from the whole dose curve; as a rule, active = well fitted curve in the direction sought with a large enough effect; inconclusive = small, poorly fitted or top-dose-only effect, or another doubt; inactive = no such curve, though single readings can be large; an effect the other way counts as inactive or inconclusive.

SMILES	ALOX12 inhib	IMPase inh	IMPase Li inh	PNC inhibitor	15-hLO-2 inh
O=C1NC2(CCCCC2)Cc2ccccc21	-	-	-	?	-
COc1ccc(C2C(C(=O)c3ccc(C)o3)=C(O)C(=O)N2c2cc(C)on2)cc1OC (stereo not given)	-	?	10µM	-	-
N#CC(=C(/N)Sc1ccccc1N)/C(C#N)=C(/N)Sc1ccccc1N	?	-	-	.	?
CCCOc1ccc([C@@H]2C3CN(C(=O)OCC)CC=C3C(C#N)=C(N)C2(C#N)C#N)cc1OC (stereo not given in full)	-	-	-	-81.2	-
COc1nn(CC(=O)N2N=C(C(F)F)CC2(O)C(F)F)cc1[N+](=O)[O-] (stereo not given)	-	-	-	-89.6	.
CCCn1c2c(c(O)c(C(=O)NCCCN(CC)CC)c1=O)CCCC2	-	-	-	-100	.
O=C(N/N=C/c1cn(-c2ccccc2)nc1-c1cc2ccccc2o1)c1ccncc1	-	.	-	-	.
CC(=O)Nc1nc2ccccc2n1CCOc1ccccc1	-	-	-	-	-
CC(=O)/C=C(\C)Nc1ccc(-c2cnc(-c3ccccc3)o2)cc1	-	?	8.91µM	-	-
O=C(CSc1nnc(Cc2ccccc2)o1)NCc1ccc2c(c1)OCO2	.	.	-	.	.
COc1cc(-c2nc3c(c(C)nn3-c3ccccc3)c3cc(OC)c(OC)cc23)ccc1O	-	-	-	-109	-
O=C(c1ccc(N2CCCC2=O)cc1)N1CCOCC1	-	-	-	-85	-
CN(c1ccc(OCC(=O)OCC(=O)Nc2c(F)c(F)c(F)c(F)c2F)cc1)S(=O)(=O)c1ccc(F)cc1	-	.	-	-107	.
COc1ccc(Br)cc1C(=O)N/N=C/c1ccc2c(c1)n(C)c(=O)n2C	-	.	-	-82	.
CSCCC(NC(=O)c1cc([N+](=O)[O-])ccc1Cl)C(=O)O (stereo not given)	-	-	-	-82	.
N#Cc1cccc(NC(=O)N2CCC3(CC2)CCN(C(=O)c2csnn2)CC3)c1	-	.	11µM	.	-
Cn1c(=O)c2ncn(CC(=O)NCCC3=CCCCC3)c2n(C)c1=O	-	-	-	-100	.
COc1ccc(/C=N/n2c(SC)nnc2-c2ccccc2)c(OC)c1OC	-	-	-	-125	-
Cc1onc(-c2ccccc2)c1C(=O)NC(=S)NNC(=O)c1ccc(O)cc1O	-	.	-	-	.
COc1ccc(N2CC(C(=O)NCc3cccnc3)CC2=O)cc1 (stereo not given)	-	-	-	-97.6	-
CCOC(=O)c1nn(-c2ccccc2F)c2nc(-c3ccco3)c(C#N)c(=O)n12	-	.	-	-	.
O=C(NCSc1ccnc(SCNC(=O)c2ccc(F)cc2)n1)c1ccc(F)cc1	-	-	-	-97	?
CCCCC(CC)CNCC(CC)CCCC (stereo not given)	-	.	-	.	-
CCOC(=O)CSc1nc2ccccc2n1CC(=O)NC(C)(C)C	-	-	-	?	-
COC(=O)C1=C(C)N=C2SCCC(=O)N2C1c1ccc(OC(=O)c2ccco2)cc1 (stereo not given)	-	-	-	-	.
SMILES	ALOX12 inhib	IMPase inh	IMPase Li inh	PNC inhibitor	15-hLO-2 inh
Cc1ccc(C)c(NC(=O)CSc2nnc([C@@H]3CCCN3C(=O)OC(C)(C)C)o2)c1	-	-	.	-119	-
CCCSc1nnc2n(-c3cccc(C)c3)c(=O)c3c4c(sc3n12)CCCC4	.	-	.	.	.
N#C/C(C(=O)NCc1ccco1)=C1/SC=C(c2ccccc2)N1c1ccccc1	-	.	11µM	-	.
CCOC(=O)N1CCN(c2c(-c3ccc(C)cc3)c(=O)c2=O)CC1	-	-	-	-100	.
CCn1c2ccccc2c2cc(NC(=O)c3cc(OC)cc(OC)c3)ccc21	-	.	-	-97	.
CCOC(=O)c1ccc(N2CSC3=C(C#N)C(c4cccs4)CC(=O)N3C2)cc1 (stereo not given)	-	-	-	-	-
CC(=O)N1CCN(C2=NC(=O)C(=C3CCCCC3)S2)CC1	-	-	-	-100	.
Cc1cc(C)c2c(-n3cccc3)nn(C)c2n1	-	-	-	-109	-
CCCCSc1nc2c(cc1C#N)CCC2	-	-	-	-	-
Cc1ccc(NC(=O)CC2SC(=O)N(c3ccccc3)C2=O)cc1 (stereo not given)	-	-	-	-	.
CC(C)NC(=O)NC(=O)COC(=O)c1ccccc1F	-	-	.	-115	.
O=C(Nc1nc2ccc(S(=O)(=O)N3CCCCC3)cc2s1)C1CCCO1 (stereo not given)	-	-	-	-	-
CC(=O)O[C@@]1(C(C)=O)CCC2C3C=C(Cl)C4=CC(=O)CC[C@]4(C)C3CC[C@]21C (stereo not given in full)	-	.	-	.	-
COc1cc(C2C3=C(CC(C)(C)CC3=O)Nc3c2c(=O)[nH]c(=O)n3Cc2ccccc2)ccc1O (stereo not given)	-	.	-	-	.
COc1cc(NC(=S)NCc2cccnc2)cc(OC)c1	-	.	-	-92	.
CC(C)(C)c1cc(C(=O)Nc2ccccc2)ccn1	-	-	-	-122	.
CCCCC[C@H](O)/C=C/C=C/C/C=C\CCCC(=O)O	-	.	-	.	.
O=[N+]([O-])c1cc(-c2cnc3ccccc3n2)ccc1Oc1ccc(Br)cc1	-	-	-	-106	-
N#Cc1cccc(NC(=O)N2CCCC3(CCN(C(=O)c4csnn4)CC3)C2)c1	-	.	-	.	-
S=c1[nH]nc(-c2ccc3ccccc3n2)n1-c1ccc(Cl)cc1	-	-	-	-	.
Nc1[nH]nc2nc3ccccc3cc12	.	.	-	.	.
O=C(O)C1=CC(=C(c2ccc(O)c(C(=O)O)c2)c2ccc(O)c(C(=O)O)c2)C=CC1=O	?	?	?	.	7.9µM
COc1ccc(-n2c(Cc3ccccc3)nnc2SCC(=O)N2CCCc3ccccc32)cc1	-	-	-	-100	.
N#C/C(=C\c1ccccc1)c1nc(-c2cc3c(ccc4ccccc43)oc2=O)cs1	.	-	.	.	.
CN(C)S(=O)(=O)c1ccc(C(=O)N2CCCC2c2nc3ccccc3s2)cc1 (stereo not given)	-	.	-	?	.
SMILES	ALOX12 inhib	IMPase inh	IMPase Li inh	PNC inhibitor	15-hLO-2 inh
CCOc1ccccc1NC(=O)c1c(NC(=O)c2ccccc2C)sc2c1CCC(C)C2 (stereo not given)	.	-	.	.	.
CCOc1cccc(-c2nnc(SCC(=O)Nc3cc(C)ccc3OC)n2N)c1	-	-	-	-	-
CC1=CC(=O)OC1Cc1ccc2ccccc2n1 (stereo not given)	.	.	-	.	.
COc1ccc(CN=C(Nc2ccccc2)SC2CC(=O)NC2=O)cc1 (stereo not given)	.	.	-	.	.
C[N+]1([C@H](CO)Cc2c[nH]c3ccccc23)Cc2ccccc2C1	-[11.4 µM]	.	-	.	-[11.4 µM]
Cc1ccc(S(=O)(=O)NC(CC(=O)NC2CCCC2)c2ccco2)cc1 (stereo not given)	-	-[1.84 µM]	-	-	-[11.4 µM]
